Results filed as inconclusive are left out. Where a call stands in place of a potency, no number is given. Values without a mark were called inactive. Active and inactive are the calls of the source. Unless noted, calls come from the whole dose curve; as a rule, active = well fitted curve in the direction sought with a large enough effect; inconclusive = small, poorly fitted or top-dose-only effect, or another doubt; inactive = no such curve, though single readings can be large; an effect the other way counts as inactive or inconclusive.
How the values were obtained:
[1] = qHTS to identify inhibitors of the type 1 interferon - major histocompatibility complex class I in skeletal muscle: primary screen against the NCATS Pharmaceutical Collection (AID 1347407);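 note: luminescence of HiBiT knocked into endogenous HLA-B as interferon-induced MHC class I level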
Method in brief: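 Luminescence from HiBiT-tagged endogenous HLA-B*08:01 served as the read-out of IFN-beta-induced MHC class I in CRISPR-engineered C25cl48 myoblasts. Cells received 4 ng/ml IFN-beta plus compound (high final 46 uM, […]) for 24 h.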

[2] = target: Protein phosphatase 1D (Homo sapiens) (UniProt O15297); assay: RapidFire Mass Spectrometry qHTS Assay for Modulators of WT P53-Induced Phosphatase 1 (WIP1) (AID 1347424);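 note: amount of dephosphorylated VEPPL-S-QETFS peptide product formed by WIP1; series mostly up to about 63 µM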
Chain of Protein phosphatase 1D (Homo sapiens) (O15297 whole entry, looked up): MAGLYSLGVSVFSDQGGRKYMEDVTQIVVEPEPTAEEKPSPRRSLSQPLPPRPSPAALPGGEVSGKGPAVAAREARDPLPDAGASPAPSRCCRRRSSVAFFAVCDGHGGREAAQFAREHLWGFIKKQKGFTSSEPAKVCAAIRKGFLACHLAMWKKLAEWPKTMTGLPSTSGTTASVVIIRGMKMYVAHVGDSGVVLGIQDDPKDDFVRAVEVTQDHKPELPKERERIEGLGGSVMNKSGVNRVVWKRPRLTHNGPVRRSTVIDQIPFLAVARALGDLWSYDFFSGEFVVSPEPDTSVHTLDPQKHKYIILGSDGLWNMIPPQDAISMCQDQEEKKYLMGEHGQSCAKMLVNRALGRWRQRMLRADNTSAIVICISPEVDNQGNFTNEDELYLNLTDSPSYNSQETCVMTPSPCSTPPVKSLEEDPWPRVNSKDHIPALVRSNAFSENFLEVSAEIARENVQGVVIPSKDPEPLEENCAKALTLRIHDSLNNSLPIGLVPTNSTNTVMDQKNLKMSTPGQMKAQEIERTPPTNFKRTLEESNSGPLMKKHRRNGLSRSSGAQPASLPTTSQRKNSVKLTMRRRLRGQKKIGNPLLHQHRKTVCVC
Method in brief: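 RapidFire mass spectrometry measured dephosphorylated peptide after 5 min room-temperature reaction of 2 uM VEPPL-pS-QETFS with 10 nM WIP1 (50 mM Tris-HCl pH 7.5, 30 mM MgCl2, 0.1 mM EGTA, BSA), following 1 hr compound preincubation; 1 uM isotope-labelled product standard.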

[3] = target: Protein phosphatase 1D (Homo sapiens) (UniProt O15297); assay: Rhodamine-PBP qHTS Assay for Modulators of WT P53-Induced Phosphatase 1 (WIP1) (AID 1347425)
Method in brief: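 5 nM WIP1 + 10 uM Rh-PBP, 50 mM Tris pH 7.5, 30 mM MgCl2, 1 mM TCEP, 0.1 mM EGTA, BSA; cpds pinned, 1 hr RT; + 10 uM phosphopeptide; fluorescence 1-min reads x 11 min; delta = f1 - f0.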

[4] = Primary qHTS for inhibitors of La Crosse Virus (LACV) - induced cell death in SH-SY5Y cells (AID 1508616);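 note: top concentration of the series differs between compounds; higher means more rescue of cells from virus-induced death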
Method in brief: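 Rescue of virus-induced death was read as ATPLite luminescence after 6 days at 37C, scaled between DMSO wells with LACV and without virus. Cells were SH-SY5Y, 6000/well, infected at 0.01 MOI after compound addition.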

[5] = target: Calcium and integrin-binding protein 1 (Homo sapiens) (UniProt Q99828); assay: Primary qHTS for Identification of Calcium Integrin Binding Protein 1 (CIB1) Competitor (AID 1508620);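 note: GST tagged CIB1 binding a fluorescein labelled alphaIIb integrin peptide tracer; top concentration of the series differs between compounds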
Chain of Calcium and integrin-binding protein 1 (Homo sapiens) (Q99828 whole entry, looked up): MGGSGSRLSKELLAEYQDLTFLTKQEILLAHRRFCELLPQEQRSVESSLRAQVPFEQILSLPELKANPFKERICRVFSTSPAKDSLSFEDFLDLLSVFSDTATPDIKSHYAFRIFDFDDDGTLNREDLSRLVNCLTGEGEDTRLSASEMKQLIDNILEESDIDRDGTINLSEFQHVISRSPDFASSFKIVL
Method in brief: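 CIB1-GST (1 uM final) and compound incubated 15 min at room temperature before adding FITC-alphaIIb peptide tracer (100 nM final). Competition for binding read by fluorescence polarization (ex 480, em 540) after another 15 min at room temperature.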

[6] = Primary qHTS for small molecule stabilizers of the endoplasmic reticulum resident proteome: Secreted ER Calcium Modulated Protein (SERCaMP) assay (AID 1508630)
Method in brief: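 The SH-SY5Y reporter protocol was run at 3 concentrations up to 38.3 uM (primary) or 11 concentrations (follow-up): 16 h compound, 100 nM thapsigargin for 4 h, then extracellular luciferase luminescence.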

[7] = A High-Content qHTS Against Drug Library for the Identification of Small Molecules that Inhibit DYT1 Early Onset Primary Dystonia-Associated Cell Pathology (AID 1645839; calls by dose curve; note: series mostly up to about 46 µM)
Method in brief: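 High-content imaging quantified EGFP-TorsinA mislocalization in HEK293-derived cells inducibly expressing DYT1 mutant torsinA, after 48 h exposure to compound given together with tetracycline induction. Cell count served as a toxicity channel alongside %pathology.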

[8] = target: Cytochrome P450 2D6 (Homo sapiens) (UniProt P10635); assay: Cytochrome P450 family 2 subfamily D member 6 (CYP2D6) small molecule antagonists: luciferase biochemical (cell-free) qHTS assay (AID 1645840; active = well fitted curve in the direction sought with a large enough effect in the repeat runs; an effect the other way counts as inactive or inconclusive; note: nearly all actives have a fitted effect of over 55% in size; note: potency is the fitted concentration of half-maximal effect)
Chain of Cytochrome P450 2D6 (Homo sapiens) (P10635 whole entry, looked up): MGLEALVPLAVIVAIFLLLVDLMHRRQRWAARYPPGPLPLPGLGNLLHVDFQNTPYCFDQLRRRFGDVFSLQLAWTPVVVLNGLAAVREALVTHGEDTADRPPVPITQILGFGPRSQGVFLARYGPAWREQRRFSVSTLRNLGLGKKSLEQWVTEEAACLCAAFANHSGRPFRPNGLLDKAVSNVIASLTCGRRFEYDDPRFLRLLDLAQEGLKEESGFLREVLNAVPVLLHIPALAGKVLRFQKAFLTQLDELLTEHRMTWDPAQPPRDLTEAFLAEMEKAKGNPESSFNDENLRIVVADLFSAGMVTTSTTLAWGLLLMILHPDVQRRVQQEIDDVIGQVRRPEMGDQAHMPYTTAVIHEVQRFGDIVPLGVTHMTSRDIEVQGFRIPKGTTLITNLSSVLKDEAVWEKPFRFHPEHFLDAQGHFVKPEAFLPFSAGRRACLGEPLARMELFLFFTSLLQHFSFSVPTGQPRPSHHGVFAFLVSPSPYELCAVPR
Method in brief: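 P450-Glo CYP2D6 system: proluciferin substrate converted by enzyme to luciferin, read by luminescence proportional to activity. Enzyme-substrate mix with compound 10 min at room temperature, then NADPH regeneration 1 h before detection reagent.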

[9] = Primary qHTS for inhibitors of nuclear receptor binding SET domain protein 2 (NSD2) in an isogenic RCH-ACV NSD2 p.E1099K mutant (9B) (AID 1645876); note: nearly all actives have a fitted effect of over 70% in size
[10] = target: Cytochrome P450 2C9 (Homo sapiens) (UniProt P11712); assay: Cytochrome P450 family 2 subfamily C member 9 (CYP2C9) small molecule antagonists: luciferase biochemical (cell-free) qHTS assay (AID 1645842; active = well fitted curve in the direction sought with a large enough effect in the repeat runs; an effect the other way counts as inactive or inconclusive; note: nearly all actives have a fitted effect of over 55% in size; note: potency is the fitted concentration of half-maximal effect)
Chain of Cytochrome P450 2C9 (Homo sapiens) (P11712 whole entry, looked up): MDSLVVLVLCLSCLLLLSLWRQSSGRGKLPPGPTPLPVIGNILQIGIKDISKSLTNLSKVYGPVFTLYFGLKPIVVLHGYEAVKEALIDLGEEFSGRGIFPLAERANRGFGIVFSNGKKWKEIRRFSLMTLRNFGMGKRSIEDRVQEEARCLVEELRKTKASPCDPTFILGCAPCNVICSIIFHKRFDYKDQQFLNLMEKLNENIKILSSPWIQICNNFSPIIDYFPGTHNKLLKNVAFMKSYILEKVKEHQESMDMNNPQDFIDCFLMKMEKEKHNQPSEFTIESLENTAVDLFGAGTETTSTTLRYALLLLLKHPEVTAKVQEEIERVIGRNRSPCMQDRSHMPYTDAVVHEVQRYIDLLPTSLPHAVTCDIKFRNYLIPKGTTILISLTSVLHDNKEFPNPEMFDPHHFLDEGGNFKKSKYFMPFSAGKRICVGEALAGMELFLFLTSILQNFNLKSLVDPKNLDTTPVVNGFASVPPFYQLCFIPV
Method in brief: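 P450-Glo CYP2C9 system: proluciferin substrate with enzyme in mix containing 0.4% BSA, 10 min at room temperature, then NADPH regeneration solution added and incubated 1 h at 37C. Detection reagent stopped reaction; luminescence read after 20 min as RLU.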

[11] = Primary qHTS for inhibitors of nuclear receptor binding SET domain protein 2 (NSD2) in an RCH-ACV wild type WT cells (2C) (AID 1645877); note: nearly all actives have a fitted effect of over 70% in size; note: potency is the fitted concentration of half-maximal effect

SMILES | outcome [1] | outcome [2] | outcome [3] | outcome [4] | outcome [5] | outcome [6] | Potency [7] | Potency [8] | Potency [9] | Potency [10] | Potency [11]
CC(=O)Nc1ccccc1 | inactive | inactive | inactive | inactive | inactive | inactive | inactive | inactive | inactive |  | 
CC1CCN(CCCC(=O)c2ccc(F)cc2)CC1 | inactive | inactive | inactive | inactive | inactive | inactive | inactive | 195 nM (active) | inactive | inactive | inactive
Cc1c(C)c2c(c(C)c1OC(=O)c1cccnc1)CC[C@@](C)(CCC[C@H](C)CCC[C@H](C)CCCC(C)C)O2 | inactive | inactive | inactive | inactive | inactive | inactive | inactive | inactive | inactive | inactive | inactive
C[C@H]1COc2c(C3(N)CC3)c(F)cc3c(=O)c(C(=O)O)cn1c23 | inactive | inactive | inactive | inactive | inactive | inactive | inactive | inactive | inactive | inactive | inactive
C[C@@H]1CCC[C@H](C)N1 | inactive | inactive | inactive | inactive | inactive | inactive | inactive | inactive | inactive |  | inactive
Cc1c(N(C)C)c(=O)n(-c2ccccc2)n1C | inactive | inactive | inactive | inactive | inactive | inactive | inactive | inactive | inactive |  | 
COc1ccc(C(=O)NCc2ccc(OCCN(C)C)cc2)cc1OC | inactive | inactive | inactive | inactive | inactive | inactive | inactive | inactive | inactive | inactive | inactive
O=C(Cn1ccnc1[N+](=O)[O-])NCc1ccccc1 | inactive | inactive | inactive | inactive | inactive | inactive | inactive | inactive | inactive | inactive | inactive
CCN(CC)CCc1nc(-c2ccccc2)no1 | inactive | inactive | inactive | inactive | inactive | inactive | inactive | inactive | inactive | inactive | 
CC(C)CCCC(C)CCCC(C)CCCCC(C)CCCC(C)CCCC(C)C (stereo not given) | inactive | inactive | inactive | inactive | inactive | inactive | inactive | inactive | inactive | inactive | inactive
CN1CCCN=C1COC(=O)C(O)(c1ccccc1)C1CCCCC1 (stereo not given) | inactive | inactive | inactive | inactive | inactive | inactive | inactive | 1230 nM (active) | inactive | inactive | inactive
CC(=O)OCC(=O)[C@@]1(O)CC[C@H]2[C@@H]3CCC4=CC(=O)C=C[C@]4(C)[C@@]3(F)[C@@H](O)C[C@@]21C | inactive | inactive | inactive | inactive | inactive | inactive | inactive | inactive |  |  | 21.1 nM (active)
Cc1c(NC(=O)c2cccnc2)c(=O)n(-c2ccccc2)n1C | inactive | inactive | inactive | inactive | inactive |  | inactive | inactive |  | inactive | 
CC(=O)NCc1c(I)c(NC(C)=O)c(I)c(C(=O)O)c1I | inactive | inactive | inactive | inactive | inactive | inactive | inactive |  | inactive | inactive | inactive
NC(=O)NS(=O)(=O)c1ccc(N)cc1 | inactive | inactive | inactive | inactive | inactive |  | inactive | inactive |  | inactive | 
COc1ccc2cc(CCC(C)=O)ccc2c1 | inactive | inactive | inactive | inactive | inactive | inactive | inactive |  | inactive | inactive | inactive
NNc1nnc(NN)c2ccccc12 | inactive | inactive | inactive | inactive | inactive |  | inactive | 22900 nM (active) |  |  | 
CC(=O)N[C@@H](CC(C)C)C(=O)O | inactive | inactive | inactive | inactive | inactive | inactive | inactive |  | inactive |  | inactive
NS(=O)(=O)c1cc2c(cc1C(F)(F)F)NCNS2(=O)=O | inactive | inactive | inactive | inactive | inactive | inactive | inactive |  | inactive | inactive | 
Cc1c(Cn2ccnc2)c2ccccc2n1CCC(=O)O | inactive | inactive | inactive | inactive | inactive | inactive | inactive |  | inactive | 1950 nM (active) | 
O=C(O)Cc1cn(-c2ccccc2)nc1-c1ccc(Cl)cc1 | inactive | inactive | inactive | inactive | inactive |  | inactive | inactive |  | 4360 nM (active) | 
CC(C)=CCC[C@@](C)(O)[C@H]1CC=C(C)CC1 | inactive | inactive | inactive | inactive | inactive | inactive | inactive |  | inactive |  | 
CCCCCCCC(=O)OCC(O)CO (stereo not given) | inactive | inactive | inactive | inactive | inactive | inactive | inactive | inactive | inactive |  | inactive
CC(=O)Nc1ccc(OCCOCCOc2ccc(NC(C)=O)cc2)cc1 | inactive | inactive | inactive | inactive | inactive | inactive |  | inactive | inactive | 3470 nM (active) | inactive

Reference: PubChem BioAssay (NCATS)
